Screening results as filed in PubChem BioAssay.
NSD2 inh = inhibitors of human histone methyltransferase NSD2; inhibition, % at 12.5 µM; NSD2 peptide methylation, AlphaScreen, 120 min; 310,000 compounds, 0.54% hits; AID 743445; O96028; in the data active = inhibition above about 50%
Target sequence (O96028 whole entry, looked up): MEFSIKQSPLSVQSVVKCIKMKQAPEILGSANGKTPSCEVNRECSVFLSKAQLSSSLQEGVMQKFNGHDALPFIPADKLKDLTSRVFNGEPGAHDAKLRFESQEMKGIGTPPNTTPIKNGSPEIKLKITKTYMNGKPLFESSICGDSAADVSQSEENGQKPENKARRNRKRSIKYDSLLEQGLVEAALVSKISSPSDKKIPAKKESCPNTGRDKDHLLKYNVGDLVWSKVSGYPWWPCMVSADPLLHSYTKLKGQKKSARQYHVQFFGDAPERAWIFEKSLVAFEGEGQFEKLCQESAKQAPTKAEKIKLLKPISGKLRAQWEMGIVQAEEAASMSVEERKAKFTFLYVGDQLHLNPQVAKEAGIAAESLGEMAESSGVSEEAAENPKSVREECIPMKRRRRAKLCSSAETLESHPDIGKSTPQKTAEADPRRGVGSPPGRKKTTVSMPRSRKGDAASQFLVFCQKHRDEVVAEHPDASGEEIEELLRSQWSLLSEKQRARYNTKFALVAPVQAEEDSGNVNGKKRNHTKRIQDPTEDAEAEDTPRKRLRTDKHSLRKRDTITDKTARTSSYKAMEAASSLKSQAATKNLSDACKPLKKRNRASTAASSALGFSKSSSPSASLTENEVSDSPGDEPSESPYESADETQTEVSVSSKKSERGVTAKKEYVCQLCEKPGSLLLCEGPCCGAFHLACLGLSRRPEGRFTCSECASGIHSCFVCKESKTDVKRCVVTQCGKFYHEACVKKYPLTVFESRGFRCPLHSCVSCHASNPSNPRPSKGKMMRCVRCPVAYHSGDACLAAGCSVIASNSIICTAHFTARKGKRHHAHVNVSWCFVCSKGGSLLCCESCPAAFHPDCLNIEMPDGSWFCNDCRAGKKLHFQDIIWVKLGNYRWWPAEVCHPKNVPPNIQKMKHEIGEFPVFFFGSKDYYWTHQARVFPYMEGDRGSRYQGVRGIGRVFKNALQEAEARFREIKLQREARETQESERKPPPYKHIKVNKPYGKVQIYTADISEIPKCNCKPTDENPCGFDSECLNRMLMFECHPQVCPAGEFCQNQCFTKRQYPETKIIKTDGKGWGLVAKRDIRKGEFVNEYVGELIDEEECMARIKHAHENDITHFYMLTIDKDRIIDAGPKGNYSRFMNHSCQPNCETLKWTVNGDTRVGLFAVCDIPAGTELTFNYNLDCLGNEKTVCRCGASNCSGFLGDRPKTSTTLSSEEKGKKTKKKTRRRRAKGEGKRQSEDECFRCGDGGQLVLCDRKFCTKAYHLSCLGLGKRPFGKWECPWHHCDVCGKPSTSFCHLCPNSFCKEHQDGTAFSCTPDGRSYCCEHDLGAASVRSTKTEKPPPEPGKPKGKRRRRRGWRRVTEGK
PGC1a acetyl inh = lowers PGC1a acetylation signal in U2OS cells; AlphaScreen anti-acetyl-lysine; with virally co-expressed GCN5 acetyltransferase; inhibition, % at 15.6 µM; 350,000 compounds, 0.17% hits; AID 651687;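 active = every replicate shows inhibition of at least 40%; inconclusive = mean inhibition at least 40% but some replicate below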;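 also: 0% = neutral control wells and 100% = positive control wells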
INS-1E GSIS act = primary screen for activators of insulin secretion dependent on glucose, INS-1E cells, GLuc reporter luminescence; 370,000 compounds, 0.61% hits; INS-1E GLuc reporter insulin secretion, 2-3 h; activation, % at 16.6 µM; AID 743287;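 active = lowest replicate activation of at least 40%, so every replicate reaches that level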;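 also: 0% = median of neutral control wells and 100% = median of IBMX positive control wells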
HIV Env fusion = inhibitors of HIV Env-mediated cell fusion | HeLa-JRFL Env/CEM21 cell fusion, luciferase | inhibition, % at 12.3 µM | 360,000 compounds, 1.1% hits | AID 651610;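 active = mean replicate inhibition score of at least 50 and every replicate individually at or above 50; inconclusive = only one of the two criteria met; inactive = mean below 50 and not all replicates reaching 50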;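 also: 0% = plate neutral controls and 100% = maraviroc near 300 nM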
AF4-AF9 inh = blocks AF4 peptide binding to human AF9; P42568; AlphaScreen, biotin-AF4 peptide binding to FLAG-AF9; inhibition, % at 10 µM; 350,000 compounds, 0.47% hits;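 active = every replicate reaching a set inhibition limit, whatever the replicate mean, cut at about 25% in these data; inconclusive = mean inhibition reaches that limit but some replicates miss it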;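 also: 0% = plate neutral control median and 100% = total signal loss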
AlphaScreen intf = AlphaScreen signal interference counter-screen hit. shares compounds with AF4-AF9 inh. 530 compounds, 45% hits. signal luminescence. AC50, µM (top dose mostly 12 µM), for inactives: at the top dose activity change, negative = inhibition. AID 720494; cut-off not given, nearly all actives have AC50 up to about 14 µM
An asterisk follows results filed as active; ? = inconclusive; . = no result given; [ ] = another dose, or the depositor's remark. Rows were chosen to be rich in hits. Some 2.1% of all compounds tested hit in one or more screens of this group.

SMILES	NSD2 inh	PGC1a acetyl inh	INS-1E GSIS act	HIV Env fusion	AF4-AF9 inh	AlphaScreen intf
CC(=O)c1ccc2c(c1)C1C=CCC1C(c1cc3c(cc1Br)OCO3)N2 (centres undefined)	.	.	-5.7	-25.1	3.2	.
Nc1ccccc1Nc1cc(-c2ccccc2)nn1-c1cccc(Cl)c1	36.8	.	0.4	.	31.4*	-24.3%
CN(C(=O)c1ccc(NC(=O)Cc2ccc(NC(=O)C3CCN(C(=O)c4ccccc4)CC3)cc2)cc1)C1CC1	.	9.3	-15.3	-17.4	37.5*	-15.5%
Cc1nn(-c2ccccc2)c(Cl)c1/C=C1\C(=O)N(C)C(=S)N1C	8.1	-0.9	5.2	-3.2	40.2*	-24.4%
Cc1nn(C)c(C)c1S(=O)(=O)N1CCC(C(=O)NC2CCCCCC2)CC1	.	-1.7	0.9	-61.1	-2.8	.
Cc1ccc(/C=C2/C(=N)N3N=C(CC(=O)N4CCCC4)SC3=NC2=O)o1	3.9	7.1	-6.3	-3.7	-7.4	.
O=C(CSc1nnc(-c2cccnc2)n1C1CCCCC1)NC1CCCC1	1.1	5.8	9.2	-10.4	.	.
CC(=O)OCCNc1cc(N2CCN(C)CC2)c2noc3c2c1C(=O)c1ccccc1-3	.	-19.2	.	-0.2	85.7*	8.57µM*
CCN1CCCc2cc(CN(CCN3CCOCC3)C(=S)Nc3cccc(C)c3)ccc21	21.9	0.9	-31.6	18.2	37.1*	-21.7%
C#CCOCCOCCOCCNc1nc(N2CCN(C(=O)[C@H](CCCN=C(N)N)n3cc(C(N)[C@@H](C)CC)nn3)CC2)nc(N2CCN(C(=O)[C@H](CCCCN)n3cc([C@@H](N)[C@H](C)CC)nn3)CC2)n1 (some centres undefined)	.	.	12.3	-8.9	46.1*	-9.7%
COc1cccc(-c2ccc3c(c2)[C@H]2[C@H](CCN2C(=O)C2CCCCC2)[C@@H](CO)N3)c1	.	-18.1	-1.4	.	40.2*	-29.4%
Cn1ccc2c(N3CCCCCC3)cc3c(c21)C1CCC3C1 (centres undefined)	.	2.4	-16.6	19.0	31.2*	-37.6%
COc1ccc(N2CCN(c3cc(C)nc4ccc(OC)cc34)CC2)cc1	22.5	.	3.4	13.5	33.7*	-38.4%
O=C(COc1ccc(F)cc1Cl)N1CCN(C(=O)c2cccs2)CC1	3.0	2.3	2.9	.	-5.1	.
COC(=O)C[C@H]1CC[C@H]2[C@H](COc3ccc(NS(=O)(=O)c4ccccc4F)cc3C(=O)N2C)O1	.	-2.3	0.2	-0.1[16.7 µM]	.	.
O=C(NC1CCCCC1)C(c1cccnc1)N(C(=O)CCl)c1cccc(Cl)c1 (centres undefined)	6.5	-15.3	5.7	.	38.7*	-20.9%
C#CCOCCOCCOCCNc1nc(N2CCN(C(=O)[C@H](CCCCN)n3cc([C@@H](N)CC(N)=O)nn3)CC2)nc(N2CCN(C(=O)[C@H](CCCCN)n3cc([C@@H](N)CC(N)=O)nn3)CC2)n1	.	11.2	2.9	-7.3	36.6*	3.3%
C#CCOCCOCCOCCNc1nc(N2CCN(C(=O)[C@H](CCCCN)n3cc(CCCC)nn3)CC2)nc(N2CCN(C(=O)[C@H](CCCCN)n3cc(CCCC)nn3)CC2)n1	.	.	5.0	-12.3	26.3*	-11.6%
CC(=O)c1cccc2c(O)c(C3=Nc4ccccc4C3=O)[nH]c12	37.1	-0.7	.	-54.2	39.9*	3.53µM*
c1ccc(Cn2nnc3ccccc32)cc1	-2.6	1.6	1.3	7.5	1.9	.
CO[C@H]1CN(C)C(=O)c2cc(C#N)ccc2OCC[C@H]2CC[C@@H](OC)[C@@H](CN(C)C(=O)[C@H]1C)O2	.	.	-3.5	24.1[16.7 µM]	.	.
CN(CCc1ccccc1)C(=O)c1ccc(NC(=O)Cc2ccc(NC(=O)C3CCN(C(=O)C4CCCCC4)CC3)cc2)cc1	.	?	-9.8	.	26.6*	2.3%
O=C(Nc1ccccc1F)N1CC(=O)N2[C@H](CO)[C@@H](c3ccc(C#CC4CCCC4)cc3)[C@H]2C1	.	-3.9	-11.3	.	5.4	.
COc1ccc(/C=C/C(=O)c2cc3c(cc2N)OCO3)cc1	24.0	.	2.7	-29.3	37.9*	-29.7%
CCCCOc1ccc(CN=C(N)N)cc1Cl	1.9	.	-30.6	-1.3	.	.
SMILES	NSD2 inh	PGC1a acetyl inh	INS-1E GSIS act	HIV Env fusion	AF4-AF9 inh	AlphaScreen intf
COc1ccc(C#Cc2ccc3c(c2)[C@H]2[C@H](CCN2C(=O)c2ccncc2)[C@@H](CO)N3)cc1	.	9.5	-8.2	.	33.7*	12.6µM*
COC(=O)Cn1c(SCc2ccccc2)nc2ccccc21	-2.6	-6.0	.	.	.	.
CCN1C(=O)/C(=C\C(=O)c2cccs2)c2cc(Br)ccc21	-8.8	0.9	14.7	-15.3	37.4*	-0.2%
O=C(Cc1cccnc1)N1CC(=O)N2[C@H](C1)[C@H](c1ccc(C3=CCCC3)cc1)[C@@H]2CO	.	22.6	-4.7	.	36.9*	-18.7%
Cc1ccc(NC(=O)CN2C(=O)N/C(=C\c3cccn3-c3cccc(C(=O)O)c3)C2=O)cc1	30.8	9.0	.	.	.	.
Cc1ccc(NC(=S)N/N=C/c2ccc([N+](=O)[O-])s2)cc1	8.7	.	-0.2	7.5	?	-17.7%
CC[n+]1c(/C=C/c2ccc(N(C)C)cc2)ccc2ccccc21	40.5	.	-36.5	14.3	49.7*	5.84µM*
COc1ccc(C2c3ccc4ccccc4c3Oc3ncn(CCO)c(=N)c32)cc1 (centres undefined)	.	-5.0	-14.9	.	.	.
COc1ccnc(CN(C)C(=O)C2CCC(=O)N(CCN(C)C)C2)c1 (centres undefined)	3.6	10.8	-0.4	-1.8	-1.3	.
Cc1c(C(=O)O)sc2nc(-c3cccs3)cc(C(F)(F)F)c12	4.4	.	-5.8	-8.1	-16.8	.
COC(=O)c1ccccc1NC1=C/C(=N\S(=O)(=O)c2cccs2)c2ccccc2C1=O	10.2	4.7	.	29.9	12.1	.
CCn1cnc2cc(NCc3ccc(N(C)C)cc3)ccc21	6.1	?	-31.6	-21.0	18.9	.
Nc1nc(Cl)cc(Nc2ccccc2Cl)n1	19.6	.	18.7	-32.1	?	.
Cc1ccccc1-n1c(=O)n(Cc2ccccc2)c(=O)c2[nH]cnc21	-1.7	.	.	-7.6	1.0	.
CCN(CC)c1ccc(/C=C/c2ccc3ccc(OC)cc3[n+]2CC)cc1	75.5*	-6.1	-93.2	40.3	58.8*	5.22µM*
N#Cc1c(NC(=O)c2ccccc2)sc2c1CCCCC2	.	-13.3	.	.	.	.
O=C(N[C@@H]1CC[C@@H](CCNS(=O)(=O)c2cccc(Cl)c2)O[C@H]1CO)c1ccccc1	.	0.8	0.6	-0.4[16.7 µM]	-0.1	.
COc1cccc(C(=O)OCC(=O)N2CCc3ccccc32)c1OC	0.9	-0.2	6.7	-50.6	1.8	.
